Assay outcomes deposited in PubChem BioAssay by National Center for Advancing Translational Sciences (NCATS).
SMN2 splice enh: qHTS Assay for Enhancers of SMN2 Splice Variant Expression. 2.8% of 210,000 active. HEK293 SMN2-luciferase splicing reporter, luminescence, 30-36 h. Potency, µM (top dose mostly 46.1 µM), most hits filed as activators. AID 1458, 2008; note: nearly all actives have a fitted effect of over 55% in size
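qHTS luciferase splicing reporter: luminescence rises when SMN2 exon 7 is included in transfected HEK293 cells. Compound exposure lasted 30-36 h at 37C, with 4.5 mM final sodium butyrate as control, followed by a ONE-Glo read.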
Rab9 promoter act: qHTS Assay for Rab9 Promoter Activators | Huh7 Rab9 promoter-luciferase reporter, luminescence, 24 h | Potency, µM (top dose mostly 9.22 µM), usual class: activators | 2.8% of 320,000 active | AID 485297, 2010; note: nearly all actives have a fitted effect of over 60% in size
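Cells were plated at 1500 per well in reduced-serum medium with 10% FBS and left 2 h. Compound in DMSO was then added for 24 h at 37 °C. Reporter signal was read by luminescence after 10 min with luciferase detection reagent.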
NPC1 prom act: qHTS Assay for NPC1 Promoter Activators | Huh7 NPC1 promoter luciferase reporter, 24 h | AID 485313, 2010 | 2.4% of 320,000 active | Potency, µM (titrated, usually from 9.22 µM), actives largely listed as activators; note: nearly all actives have a fitted effect of over 60% in size
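Quantitative HTS used a cell-based reporter: Huh7 cells stably bearing the NPC1 promoter upstream of luciferase were treated with compounds for 24 h, and promoter activation was read as luminescence.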
FLuc modulator: qHTS profiling assay for firefly luciferase inhibitor/activator using purifed enzyme and Km concentrations of substrates (counterscreen for miR-21 project). Luciferin 4-monooxygenase (Photinus pyralis), P08659. Potency, µM (top dose mostly 57.5 µM), most hits filed as inhibitors. purified FLuc, Km substrates, luminescence inhibition. 6.9% of 360,000 active; note: nearly all actives have a fitted effect of over 55% in size
Target sequence (P08659 whole entry, looked up): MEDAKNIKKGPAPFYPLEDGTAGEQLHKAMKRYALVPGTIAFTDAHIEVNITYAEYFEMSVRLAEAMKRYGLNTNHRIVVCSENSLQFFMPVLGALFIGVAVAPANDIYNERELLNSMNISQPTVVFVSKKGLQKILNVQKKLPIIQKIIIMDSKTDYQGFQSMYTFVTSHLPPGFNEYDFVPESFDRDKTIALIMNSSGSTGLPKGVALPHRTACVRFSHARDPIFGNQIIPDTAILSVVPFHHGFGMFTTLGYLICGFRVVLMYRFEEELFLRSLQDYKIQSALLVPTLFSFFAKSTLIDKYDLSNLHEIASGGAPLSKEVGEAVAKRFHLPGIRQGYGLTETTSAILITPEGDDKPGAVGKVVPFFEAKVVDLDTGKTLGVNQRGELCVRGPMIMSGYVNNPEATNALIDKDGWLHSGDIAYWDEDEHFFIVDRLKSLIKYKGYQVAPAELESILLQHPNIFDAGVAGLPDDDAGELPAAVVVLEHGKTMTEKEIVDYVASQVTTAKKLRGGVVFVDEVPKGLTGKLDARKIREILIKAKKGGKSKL
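Purified P. pyralis luciferase, 10 nM final, with Km-level 10 uM D-luciferin and 10 uM ATP in 50 mM Tris acetate pH 7.5, 10 mM Mg acetate, 0.01% Tween-20, 0.05% BSA; 6-point qHTS titration about 60 µM downward; luminescence read.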
Luc counter: Counterscreen for Luciferase (Kinase-Glo TM) Inhibition; Kinase-Glo luciferase, ATP luminescence, 8 min; Luciferin 4-monooxygenase (Photuris pensylvanica), Q27757; AID 1379, 2008; 0.28% of 200,000 active; Potency, µM (highest dose often 38.3 µM), most hits filed as inhibitors; note: nearly all actives have a fitted effect of over 60% in size
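Recombinant Kinase-Glo luciferase, 10 uM ATP (linear range), luciferin; imidazole pH 7.2 / KCl / MgCl2 / Tween / BSA buffer; 8 min RT; luminescence.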
ELG1 genotoxic: qHTS screen for small molecules that induce genotoxicity in human embryonic kidney (HEK293T) cells expressing luciferase-tagged ELG1. Potency, µM (top dose mostly 46 µM), actives largely listed as activators. HEK293T ELG1-luciferase reporter, luminescence, 16 h. 1.3% of 330,000 active; note: nearly all actives have a fitted effect of over 60% in size
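Reporter readout depends on ELG1 protein level, which increases with genetic stress. After 16 hr compound exposure at 37 °C, luciferase activity was quantified using ONE-Glo.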
A number is an active result; n = inactive; u = inconclusive; x = no result given; [ ] = remark or other dose. The list is not random: actives were taken first. Their share in the collection is about 7.5%. Calls come from the whole dose curve; as a rule, active = well fitted curve in the direction sought with a large enough effect; inconclusive = small, poorly fitted or top-dose-only effect, or another doubt; inactive = no such curve, though single readings can be large; an effect the other way counts as inactive or inconclusive.

SMILES	SMN2 splice enh	Rab9 promoter act	NPC1 prom act	FLuc modulator	Luc counter	ELG1 genotoxic
O=C(Nc1ccccc1)C(=O)Nc1ccc2c(c1)N(C(=O)C1CC1)CCC2	x	1.1µM	1.1µM	3.4µM	x	1.6µM
Cn1c(=O)n(C)c2cc(NC(=O)c3ccc(F)cc3)ccc21	x	n	n	u	x	u
Cc1nc(-c2cccc(N)c2)cs1	n	n	n	n	n	n
CCOC(=O)CNC(=O)c1ccc2c(c1)OCCO2	n	u	u	19µM	n	u
O=C(CCSc1ccccc1Cl)Nc1cccc([N+](=O)[O-])c1	u	n	n	u	n	u
Clc1ccc(C2=NNC(=NCC3CCCO3)SC2)cc1 (stereo not drawn)	11.2µM	u	3.16µM	12µM	n	n
CC(=O)c1ccc(N=Nc2ccc(N)cc2)cc1	x	0.316µM	0.398µM	1.51µM	x	u
COc1ccc(-n2nc(C(=O)NCC(=O)O)c3ccccc3c2=O)cc1	x	n	n	n	x	n
Cc1nnc(NC2=NCCC2)o1	u	n	n	n	n	n
CCc1c(C)nc2cc(-c3ccc(Cl)cc3)[nH]n2c1=O	x	u	4µM	8.5µM	x	u
O=C(O)c1ccc2c(c1)C(=O)N(CCc1ccccc1)C2=O	x	n	n	n	x	n
CC(=O)Nc1ccc(NC(=O)C(C)Sc2n[nH]c(-c3ccc(C)cc3)n2)cc1 (stereo not drawn)	x	u	n	24µM	x	n
CCOC(=O)C1=CN(Cc2cccc(F)c2)S(=O)(=O)N(CC)C1c1ccccc1 (stereo not drawn)	x	x	x	x	x	n
C/C(=N/NC(=O)c1cccc(N2CCCC2=O)c1)c1ccc(Br)cc1	x	n	n	15µM	x	n
CN(C)c1cccc(C(=O)Nc2ccc(-c3nc4ccccc4s3)cc2)c1	x	x	x	5.4µM	x	x
CN(C)/C=N/c1ncnc2c1cnn2-c1ccc(C(F)(F)F)cn1	14.1µM	u	2.51µM	10.7µM	n	u
c1ccc2[nH]c(-c3ccncc3)nc2c1	x	n	n	u	n	n
O=C(NCC(c1ccco1)N1CCCCC1)c1cccc(S(=O)(=O)Nc2ccc(F)cc2)c1 (stereo not drawn)	x	n	n	n	x	n
Cc1cccc(Nc2nnc(SCC3CCCCO3)s2)c1C (stereo not drawn)	u	n	u	9.5µM	n	n
Cc1ccn2c(C(=O)CSc3ccc(Cl)cc3)c(C)nc2c1	n	n	n	n	n	n
Oc1ccccc1CN1CCCC(N2CCc3ccccc3C2)C1 (stereo not drawn)	x	n	n	n	x	n
Cc1cccc(NC(=O)Cc2noc3ccccc23)c1	12.6µM	u	u	16.9µM	n	u
CCOc1ccc(OCC)c(NC(=O)c2cc(S(=O)(=O)N3CCc4ccccc43)cn2C)c1	x	x	x	n	x	x
CCc1nc(SCC(=O)N2CCN(C(=O)c3ccco3)CC2)c2c3c(sc2n1)CCCC3	n	n	n	17µM	n	n
Cc1noc(C)c1CSCC(=O)N(C)CC(=O)Nc1ccc(F)c(F)c1F	x	n	n	n	x	n
SMILES	SMN2 splice enh	Rab9 promoter act	NPC1 prom act	FLuc modulator	Luc counter	ELG1 genotoxic
COc1ccccc1NC(=O)CSc1nnc(-c2ccccc2C)o1	x	x	x	n	x	x
O=C(Nc1nc2ccccc2[nH]1)c1ccc(Cl)cc1	x	0.32µM	0.32µM	0.43µM	x	u
CN(C)c1ccc(/C=C/C(=O)c2ccc3c(c2)OCO3)cc1	x	u	u	2.69µM	x	u
O=C(O)c1cccc(-c2nc3ccccc3[nH]2)c1	16µM	u	u	1.9µM	n	n
CC(Sc1n[nH]c(-c2cccs2)n1)C(=O)N1CCCC1 (stereo not drawn)	x	x	x	x	x	n
O=C(Nc1ccc(NC(=O)C2CCCCC2)cn1)c1ccco1	x	0.45µM	0.71µM	1.7µM	x	0.65µM
Cc1ncoc1C(=O)Nc1ccccc1-c1ccccc1	n	n	n	n	n	n
CCN(CC)CCNC(=O)c1ccc(Cn2c(SCc3ccccc3)nc3cccnc32)cc1	x	x	x	13µM	x	x
CC(=O)Nc1cccc(C(=O)OCC(=O)N2CCC(c3ccccc3)=N2)c1	x	u	u	15µM	x	u
COC(=O)c1scc(-c2ccc(C)cc2)c1S(=O)(=O)Nc1cc(C)ccc1OC	x	x	x	n	x	x
Cc1ccccc1-c1nc2c3c(-c4ccccc4)c(-c4ccccc4)oc3ncn2n1	n	x	x	n	x	x
CC(OC(=O)c1ccc(Cl)c(S(N)(=O)=O)c1)C(=O)NCc1ccc2c(c1)OCO2 (stereo not drawn)	x	n	n	n	x	n
O[C@@H](C1=C/C(=C\c2ccncc2)c2ccccc21)c1ccncc1	n[9.22 µM]	x	x	x	n[7.66 µM]	x
COc1cc(/C=C2\SC(=S)N(C(C(=O)O)c3ccccc3)C2=O)ccc1O (stereo not drawn)	x	n	n	19µM	x	n
CC(C)(C)c1ccc(S(=O)(=O)/C=C\C#N)cc1	x	x	x	x	n	x
Cc1cc(NC(=O)CSc2nnc(-c3ccco3)o2)no1	n	x	x	n	n	x
COc1ccccc1C(=O)NCCC(=O)NNC(=O)Cn1ccc(C(F)(F)F)n1	x	n	n	n	x	n
CSc1cccc(NS(=O)(=O)c2ccc3[nH]cc(C(=O)N4CCCC4)c(=O)c3c2)c1	n	x	x	u	x	x
COc1ccc(NC(=O)CN(C)C2=NS(=O)(=O)c3ccccc32)cc1Cl	x	x	x	x	x	n
O=C(N1CCCC1)N1CCN(c2ncnc3c(-c4ccc(Cl)cc4)nsc23)CC1	u	n	n	17µM	n	u
O=C1NCCN/C1=C\C(=O)c1ccc(Br)cc1	x	1.3µM	1.3µM	9.5µM	x	10µM
O=[N+]([O-])c1ccc2nc(NS(=O)(=O)c3ccccc3[N+](=O)[O-])sc2c1	x	n	u	11µM	x	n
Cc1ccc(-n2cc(CN3CCC(O)(c4ccccn4)CC3)c(-c3ccc(F)cc3)n2)cc1	x	n	n	17µM	n	n
CC(C)(C)C(=O)Nc1ccc(/C=C/C(=O)c2ccco2)cc1	x	0.447µM	0.355µM	0.426µM	x	18.3µM
Cc1cc(NC(=O)Nc2cccc([N+](=O)[O-])c2)no1	n	n	n	n	n	n
O=C1/C(=C/c2ccccc2Cl)SC(=S)N1CCCC(=O)N(CCO)c1ccccc1	x	n	n	u	x	n
CCCOc1ccc(/C=N/Nc2cccc([N+](=O)[O-])c2)c(O)c1	u	u	u	u	n	u
COC(=O)C1CC1C(NC(=O)[C@H]1CCCCN1)c1ccccc1 (stereo partly drawn)	n	x	x	x	n	x
O=C(N/N=C/c1ccc(Br)cc1)c1ccc(Br)o1	11µM	3.2µM	u	4.3µM	n	u
